Assay outcomes (PubChem BioAssay)
Pf growth 96h: inhibits malaria parasite growth, 96 h; P. falciparum luciferase reporter growth, 96 h; Potency, µM (titrated, usually from 28.7 µM), actives largely listed as inhibitors; 320,000 compounds, 6.9% hits
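Infected RBCs, 2% Hct / 0.05% parasitemia final; luciferase-reporter P. falciparum; cpd 96 h, 37 C, 5% CO2; luciferase detection reagent; luminescence.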
SARS PLpro yeast: inhibitors of SARS-CoV papain-like protease in yeast; 330,000 compounds, 0.19% hits; AID 485353; S. cerevisiae expressing SARS-CoV PLpro, growth rescue; Potency, µM (top dose mostly 32.9 µM), hits mostly activators; calls by dose curve; also: nearly all actives have a fitted effect of over 55% in size
RE007 growth inh: less growth of the S. pombe RE007 Vpr strain | S. pombe RE007 Vpr strain, BacTiter-Glo ATP luminescence, 24 h | Potency, µM (series often up to 92.2 µM), usual class: inhibitors | 360,000 compounds, 0.21% hits | AID 651644; active = well fitted falling curve with a large enough effect; inconclusive = small, poorly fitted or top-dose-only effect; inactive = no such curve, though single readings can be large or run the other way; also: nearly all actives have a fitted effect of over 50% in size
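Fission yeast RE007 carrying one integrated HIV-1 vpr copy, seeded at OD 0.01 in PMG+AL medium with 23 nL pinned compound. Grown 24 h at 30 degrees; viability read by BacTiter-Glo luminescence after 5 min.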
NS1 inh: blocks influenza NS1 protein function; Potency, µM (doses to about 46.1 µM); 270,000 compounds, 0.4% hits; AID 2326; calls by dose curve; also: actives are rising curves; nearly all actives have a fitted effect of over 50% in size
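A cell-based growth assay was used: compounds that relieve NS1-induced slow growth of budding yeast raise OD600. Assay medium was yeast nitrogen base with ammonium sulphate and -URA supplement, pH 6.0, with 2% galactose.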
Pf growth 48h: inhibits P. falciparum growth in the first generation, 48 h. P. falciparum luciferase growth in erythrocytes, 48 h. Potency, µM (highest dose often 28.7 µM), hits mostly inhibitors. 310,000 compounds, 5.9% hits
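Growth was read as firefly luciferase luminescence after a 48 h, 37 C, 5% CO2 exposure of compounds to reporter-bearing P. falciparum cultures (0.1% parasitemia, 2% hematocrit final) in Albumax-supplemented RPMI 1640.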
Hits are given with their value; . = inactive; ? = inconclusive; / = no result shown; [ ] = another dose, or the depositor's remark. Compounds with a hit are over-represented: about 9.5% of the library has one in this group of screens. Unless noted, calls follow the shape of the dose curve; as a rule, active = well fitted inhibition curve with a large enough effect; inconclusive = small, poorly fitted or top-dose-only effect, or another doubt; inactive = no such curve, though single readings can be large or run the other way.

SMILES	Pf growth 96h	SARS PLpro yeast	RE007 growth inh	NS1 inh	Pf growth 48h
CC(=O)N1CCN(C(=O)c2c(-c3ccccc3)noc2C)CC1	.	.	.	/	.
O=C(C[n+]1ccccc1)Nc1cc(C(F)(F)F)ccc1Cl	.	.	.	.	.
O=c1cc(O)c2c(=O)n(-c3ccccc3)c3ccccc3c2o1	12µM	.	.	?	.
c1ccc(-c2cnc(-c3ccccc3)nc2)cc1	/	.	.	.	.
Cc1oc(-c2ccc(Cl)cc2)nc1CS(=O)CC(=O)NC1CCCCCC1 (stereo unspecified)	9.28µM	.	.	.	.
O=C(COC(=O)[C@@H]1CCCN1C(=O)c1cccs1)Nc1cccc(Cl)c1	/	.	.	/	/
Cn1c(=O)c2c(nc(CN3CCC(C(N)=O)CC3)n2Cc2c(Cl)cccc2Cl)n(C)c1=O	/	.	.	?	11.7µM
O=C(Cn1cc([N+](=O)[O-])cn1)NCCc1c[nH]c2ccccc12	?	.	.	/	.
Nc1nonc1-n1nnc(C(=O)N/N=C/c2ccccn2)c1-c1ccccc1	.	.	.	.	.
CCCOc1ncnc2c1[nH]c1ccccc12	.	.	?	.	.
O=c1[nH]c(SCc2ccccc2Cl)nc2c1CCC2	.	.	.	.	.
CC1CCCCC1NC1CCN(C)CC1 (stereo unspecified)	9.3µM	.	.	.	.
COc1ccc(Nc2nc(-c3ccncc3)nc3ccccc23)cc1	.	.	.	.	/
Cc1[nH]c(-c2ccc(F)cc2)cc1C(=O)N1CCN(c2ccccc2F)CC1	3.7µM	.	.	.	.
CC(C)NC(=O)C1(C#N)C=C1c1ccccc1 (stereo unspecified)	/	/	.	/	/
COC(=O)C1=C(c2ccc(F)cc2F)C[C@@H]2CC[C@H]1N2C(=O)NCCOc1ccc(OC)cc1	.	.	.	/	10µM
Cn1cccc1Cc1nnc(SCC(=O)Nc2ccc(F)cc2)n1CCc1ccccc1	?	.	.	?	?
CN1CCCC(OC(=O)c2ccc(S(=O)(=O)N(C)C)cc2)C1 (stereo unspecified)	.	.	.	.	.[0.00184 µM]
CN1OC[C@@H]2COc3ccc4ccccc4c3[C@@H]21	.	.	.	/	13µM
CC(C)(C)c1ccc(C(=O)O[C@H]2[C@H](Cc3ccccc3)NS(=O)(=O)[C@H]3C[C@@H]4C=C[C@]23O4)cc1	11.7µM	.	.	/	13.1µM
COCCC(=O)N1CCCC(C(=O)c2ccc(C(F)(F)F)cc2)C1 (stereo unspecified)	13µM	.	.	.	.
NS(=O)(=O)c1ccc(NC(=O)COC(=O)Cc2c[nH]c3ccccc23)cc1	/	.	.	/	/
O=S(=O)(NNc1ncc(C(F)(F)F)cc1Cl)c1ccc(F)cc1F	/	.	.	/	/
Cn1c(O)c(N=Nc2ccccc2[N+](=O)[O-])c2ccccc21	.	.	.	.	.
Cc1ccc2c(c1)C1CN(C)CCC1N2S(=O)(=O)c1ccc(C(C)C)cc1 (stereo unspecified)	7.38µM	.	.	/	4.65µM
SMILES	Pf growth 96h	SARS PLpro yeast	RE007 growth inh	NS1 inh	Pf growth 48h
CC(C)CCn1cnc2c1c(=O)n(C)c(=O)n2C	.	.	.	.	.
CCCC(=O)Nc1ccc(Cl)c(NC(=S)NC(=O)c2ccco2)c1	.	.	.	.	.
CCOC(=O)c1ccc(NC(=O)CC2Sc3ncnn3C2=O)cc1 (stereo unspecified)	.	.	31.6µM	.	.
F[B-](F)(F)c1cc2ccccc2s1	/	/	.	/	/
Cc1sc2nc(C3CC3)nc(N3CCN(S(=O)(=O)c4ccc(F)cc4)CC3)c2c1C	.	.	.	?	10.4µM
Cc1cc(NC(=O)CCl)no1	.	.	.	.	2.9µM
O=c1[nH]c(CN2CCN(c3ccccc3O)CC2)nc2scc(-c3ccccc3Cl)c12	9.3µM	.	.	.	5.2µM
Cc1ccc(S(=O)(=O)Nc2c(C)[nH]c(=O)[nH]c2=O)cc1C	2.62µM	.	.	.	.
COc1cccc(C(=O)O[C@@H]2[C@H](Cc3ccccc3)NS(=O)(=O)[C@H]3C[C@@H]4C=C[C@]23O4)c1	?	.	.	/	?
CNc1ccc2nc3ccccc3[n+](C)c2c1	0.165µM	.	?	.	0.165µM
NC(N)=NC(N)=Nc1ccc(SC(F)(F)F)cc1	3.3µM	.	.	.	15µM
Cc1cc2cc(CNC(=O)c3cc4ccccc4o3)ccc2n1C	15µM	.	/	.	12µM
Cn1c(-c2ccccc2[N+](=O)[O-])[n+](C)c2ccccc21	4.15µM	.	.	.	10.4µM
CNc1nc(SCc2ccccc2Cl)nc2c1CCCC2	15µM	.	?	.	13µM
O=C(NCc1ccccc1)/C(=C\c1ccc(F)cc1)NC(=O)c1ccco1	/	/	.	/	/
Cc1ccc([N+](=O)[O-])c(OCCN2CCNCC2)c1	2.3µM	.	.	.	.
CCCOc1cccc(-c2cc(-c3n[nH]c(=S)n3CC)c3ccccc3n2)c1	3.7µM	.	.	.	10µM
CN[C@H]1C[C@H]2c3cc(N4CCN(C)CC4)ccc3CCN2C(=O)[C@H]1[C@H](C)O	/	/	.	/	/
C/C(CC(=O)Nc1ccc(Cl)c(Cl)c1)=N\NC(N)=S	.	.	.	.	13.1µM
CC(NC(=O)C1CCC(CNS(=O)(=O)c2ccc3c(c2)C(C)(C)C(=O)N3C)CC1)c1ccccc1 (stereo unspecified)	.	.	.	.	.
Cn1nc(C(=O)OCc2ccc(Br)cc2F)c2ccccc2c1=O	.	.	.	.	.
O=C(CN1CCCCCCC1)N/N=C/c1ccc([N+](=O)[O-])o1	.	.	.	.	?
C=Cn1ccnc1P(=S)(c1ccn(C)c1)c1nccn1C=C	7.38µM	.	.	.	.
O=C(O)c1cccc2c1C(=O)c1cc([N+](=O)[O-])ccc1-2	/	/	.	/	/
O=C(Nc1ccc(Oc2c(F)c(F)c(F)c(F)c2F)cc1)OC1CCN2Cc3ccccc3N=C12 (stereo unspecified)	2.62µM	.	?	.	?
SMILES	Pf growth 96h	SARS PLpro yeast	RE007 growth inh	NS1 inh	Pf growth 48h
CCOc1ccccc1C(=O)N1CCN=C1SC	14.7µM	.	.	.	/
CCSC1(SCC)N=C(N)C2(C#N)C(c3ccccc3)NC(C)=C(C)C12C#N (stereo unspecified)	.	.	56.2µM	.	.
CCOc1ccccc1CN1CCNC(=O)C1CC(=O)NCCCn1cccn1 (stereo unspecified)	11.7µM	.	.	.	.
COc1ccc(C(=O)OCC(=O)Nc2ccc(OC(F)F)cc2)c(OC)c1	/	.	.	.	.
CCOC(=O)c1c(-c2ccc(C)s2)csc1NC(=O)c1cccs1	.	.	.	.	/
O=C(c1ccc(COc2c(F)c(F)c(F)c(F)c2F)o1)N1CCOCC1	13.1µM	.	.	.	.
